From article PMC6451091, “NextPBM: a platform to study cell-specific transcription factor binding and cooperativity” come the findings set out here.

In all, about 3,700 sequences were measured (“z-score”: median about 4, highest 2% from about 8.4 on). The entries come from a sample that favours the highest values as a whole.

The target in assay [1] is PU.1 (IVT) (UniProt P17947 1-270). As to the kind of experiment: protein-binding microarray (PBM); 20 mM HEPES pH 7.9, 100 mM NaCl, 1 mM DTT, 0.2 mg/mL BSA, 0.02% Triton X-100, 2% milk, 0.4 mg/mL salmon testes DNA; 1 h; temperature not stated; high values mean tight binding. Particulars: dsDNA, one strand shown. The essentials: (§1)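 PU.1, full-length and untagged, came from coupled human in vitro transcription/translation and was bound for 1 h to double-stranded DNA microarrays of 20-bp genomic sites and single-nucleotide variants in HEPES pH 7.9, 100 mM NaCl, 2% milk and salmon testes DNA. After antibody detection, the values were taken as z-scores of scanned fluorescence normalised by linear regression.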

The target is the same in assay [2]. The description is as above. The conditions noted are these: dsDNA, one strand shown. The method in brief: as §1
This is another data set of the same source.

For “GCCTAGCACTGATAGAGGAAGTGCAACCAGTGCTAGGTCTTGATTCGCTTGACGCTGCTG”, the binding signal in the assay with PU.1 (IVT) [1] is 4.92 z-score. The same measure, in the same setting: under “GCCTAGCACGATAGCAGGAAGTGAAACTAGTGCTAGGTCTTGATTCGCTTGACGCTGCTG” stands 3.14 z-score.

As to “GCCTAGCACGCAGAGAGGAAGTGTGAATGGTGCTAGGTCTTGATTCGCTTGACGCTGCTG”, the binding signal in the assay with PU.1 (IVT) [1] amounted to 3.72 z-score. In the case of “GCCTAGCACTGAGAGGAGAAGTGAAACCCGTGCTAGGTCTTGATTCGCTTGACGCTGCTG”, the binding signal in the assay with PU.1 (IVT) [2] is 1.26 z-score. The sequence “GCCTAGCACATTTCTGGGAAGTGAAACTAGTGCTAGGTCTTGATTCGCTTGACGCTGCTG” displayed a binding signal in the assay with PU.1 (IVT) [1] of 1.93 z-score. On the same count and under the same terms, under “GCCTAGCACATAAAAGGGAAGTGGGGCATGTGCTAGGTCTTGATTCGCTTGACGCTGCTG” stands 5.38 z-score; under “GCCTAGCACAGAAAAAGGAAGTGAGCAAAGTGCTAGGTCTTGATTCGCTTGACGCTGCTG”, 5.53 z-score. On the same count and under the same terms, under “GCCTAGCACTTAAAGAGGAAGAGCATCTTGTGCTAGGTCTTGATTCGCTTGACGCTGCTG” stands 3.21 z-score. The sequence “GCCTAGCACTCAAAGAGGAAGTGACATTTGTGCTAGGTCTTGATTCGCTTGACGCTGCTG” displayed a binding signal with PU.1 (IVT) [2] of 7.03 z-score. In turn, “GCCTAGCACGAAAAAGGGAACTGGTTGGGGTGCTAGGTCTTGATTCGCTTGACGCTGCTG” displayed a binding signal with PU.1 (IVT) [2] of 5.22 z-score. On the same count and under the same terms, under “GCCTAGCACGGAAGAAGGAAGTGGGGGCCGTGCTAGGTCTTGATTCGCTTGACGCTGCTG” stands 3.66 z-score; under “GCCTAGCACAGGAGGAGGAAGTGGGGGGAGTGCTAGGTCTTGATTCGCTTGACGCTGCTG”, 4.05 z-score; under “GCCTAGCACGATAAGAGGAACTGTAAGCTGTGCTAGGTCTTGATTCGCTTGACGCTGCTG”, 3.92 z-score. In the assay with PU.1 (IVT) [1], “GCCTAGCACTGAGAGGAGAAGTGAAATCTGTGCTAGGTCTTGATTCGCTTGACGCTGCTG” came in with a binding signal of 1.39 z-score. Same read-out and setting: under “GCCTAGCACCAAATTAGGAACTGATGCGGGTGCTAGGTCTTGATTCGCTTGACGCTGCTG” stands 2.14 z-score. Still for that read-out and setting: under “GCCTAGCACGCTAAGAGGAAGTCCTCTGTGTGCTAGGTCTTGATTCGCTTGACGCTGCTG” stands 5.07 z-score. Sequence “GCCTAGCACAAAAAGAGGAAGTGAGATGGGTGCTAGGTCTTGATTCGCTTGACGCTGCTG” registered a binding signal with PU.1 (IVT) [2] of 8.88 z-score. Same read-out and setting: the same measure for “GCCTAGCACAAAAAAAGGAAGTGGTAGCAGTGCTAGGTCTTGATTCGCTTGACGCTGCTG”: 6.75 z-score; for “GCCTAGCACAAAAAGAGGAAGTGATGATGGTGCTAGGTCTTGATTCGCTTGACGCTGCTG”: 9.07 z-score. In the assay with PU.1 (IVT) [1], “GCCTAGCACACAAAGGGGAAGTGCTAGGGGTGCTAGGTCTTGATTCGCTTGACGCTGCTG” registered a binding signal of 6.35 z-score. Regarding “GCCTAGCACAAGAGGAGGAAGTGAGAGAGGTGCTAGGTCTTGATTCGCTTGACGCTGCTG”, in the assay with PU.1 (IVT) [2], the binding signal was determined as 4.33 z-score.

As for “GCCTAGCACAAAAAGAGGAAGTGGTACAAGTGCTAGGTCTTGATTCGCTTGACGCTGCTG”, the binding signal in the assay with PU.1 (IVT) [2] was determined as 8.76 z-score.

As for “GCCTAGCACAAAAAAAGGAAGTGCTCAAGGTGCTAGGTCTTGATTCGCTTGACGCTGCTG”, the binding signal in the assay with PU.1 (IVT) [1] was 6.42 z-score.

In turn, “GCCTAGCACAAAAAAAGGAAGTGAGATAAGTGCTAGGTCTTGATTCGCTTGACGCTGCTG” displayed a binding signal with PU.1 (IVT) [2] of 6.74 z-score. For the sequence “GCCTAGCACAAAAAGAGGAAGGGTGGCTGGTGCTAGGTCTTGATTCGCTTGACGCTGCTG”, in the assay with PU.1 (IVT) [1], the binding signal turned out to be 4.91 z-score. As to “GCCTAGCACAAAAAGAGGAAGGGACCCAAGTGCTAGGTCTTGATTCGCTTGACGCTGCTG”, the binding signal in the assay with PU.1 (IVT) [2] worked out at 5.29 z-score. As to “GCCTAGCACAAAAAGCGGAAGTGCAAAAGGTGCTAGGTCTTGATTCGCTTGACGCTGCTG”, the binding signal in the assay with PU.1 (IVT) [2] came out at 8.5 z-score.

For “GCCTAGCACAAAAGGAGGAAGTGATGATGGTGCTAGGTCTTGATTCGCTTGACGCTGCTG”, the binding signal in the assay with PU.1 (IVT) [1] was found to be 6.55 z-score.

In turn, “GCCTAGCACGAAAGGAGGAAGTGAAACTGGTGCTAGGTCTTGATTCGCTTGACGCTGCTG” displayed a binding signal in the assay with PU.1 (IVT) [1] of 6.19 z-score.

The sequence “GCCTAGCACCAAATGAGGAATTGATGCGGGTGCTAGGTCTTGATTCGCTTGACGCTGCTG” showed a binding signal with PU.1 (IVT) [1] of 2.8 z-score. “GCCTAGCACCAGAAAAGGAAGTAAGCCACGTGCTAGGTCTTGATTCGCTTGACGCTGCTG” displayed a binding signal in the assay with PU.1 (IVT) [2] of 3.98 z-score. “GCCTAGCACAAAAGAGGGAAGTGACATTCGTGCTAGGTCTTGATTCGCTTGACGCTGCTG” had a binding signal with PU.1 (IVT) [1] of 5.89 z-score. “GCCTAGCACAAAAAAAGGAAGTACAGTAAGTGCTAGGTCTTGATTCGCTTGACGCTGCTG” showed a binding signal in the assay with PU.1 (IVT) [2] of 6.54 z-score.

As to “GCCTAGCACAAAAAGAGGAAGTGACTCACGTGCTAGGTCTTGATTCGCTTGACGCTGCTG”, the binding signal with PU.1 (IVT) [2] was found to be 8.49 z-score. The same measure, in the same setting: under “GCCTAGCACAAAAAGAGGAAGTACATTAAGTGCTAGGTCTTGATTCGCTTGACGCTGCTG” stands 8.68 z-score; under “GCCTAGCACAAAAAGAGGAAGTGACTTCAGTGCTAGGTCTTGATTCGCTTGACGCTGCTG”, 8.34 z-score. The same measure, in the same setting: under “GCCTAGCACGCAAAGAGGAAGTGACTCAAGTGCTAGGTCTTGATTCGCTTGACGCTGCTG” stands 6.81 z-score. In the assay with PU.1 (IVT) [1], “GCCTAGCACGATTTGAGGAAATGAAACTTGTGCTAGGTCTTGATTCGCTTGACGCTGCTG” had a binding signal of 3.79 z-score.

In the case of “GCCTAGCACAAAAAGGGGAAGTCATCTATGTGCTAGGTCTTGATTCGCTTGACGCTGCTG”, the binding signal with PU.1 (IVT) [2] amounted to 8.05 z-score. As to “GCCTAGCACAATATGAGGAAGTGCTCTAGGTGCTAGGTCTTGATTCGCTTGACGCTGCTG”, the binding signal with PU.1 (IVT) [1] is 6.67 z-score. The same measure, in the same setting: the same measure for “GCCTAGCACTTACACAGGAAGTGCTGGCAGTGCTAGGTCTTGATTCGCTTGACGCTGCTG”: 2.14 z-score. In the case of “GCCTAGCACAAAAAGAGGAAGAGAAACTTGTGCTAGGTCTTGATTCGCTTGACGCTGCTG”, in the assay with PU.1 (IVT) [2], the binding signal amounted to 6.04 z-score. Same read-out and setting: under “GCCTAGCACAAAATGAGGAAGTCATTCTTGTGCTAGGTCTTGATTCGCTTGACGCTGCTG” stands 8.35 z-score; under “GCCTAGCACAAAAAGAGGAAGTGCTACTTGTGCTAGGTCTTGATTCGCTTGACGCTGCTG”, 8.88 z-score; under “GCCTAGCACAAAAAGAGGAAGTCATTCTTGTGCTAGGTCTTGATTCGCTTGACGCTGCTG”, 8.71 z-score. On the same count and under the same terms, under “GCCTAGCACAAAAACAGGAAGTCCTATTCGTGCTAGGTCTTGATTCGCTTGACGCTGCTG” stands 7.91 z-score; under “GCCTAGCACAAAAAGAGGAAGTCCTATTTGTGCTAGGTCTTGATTCGCTTGACGCTGCTG”, 8.54 z-score; under “GCCTAGCACACAAAGAGGAAGTCCCATTTGTGCTAGGTCTTGATTCGCTTGACGCTGCTG”, 7.29 z-score. Still for that read-out and setting: the same measure for “GCCTAGCACAAAAAGAGGAAGAGGCGCTTGTGCTAGGTCTTGATTCGCTTGACGCTGCTG”: 5.63 z-score. In turn, “GCCTAGCACAAAAATAGGAAATGAAAGTAGTGCTAGGTCTTGATTCGCTTGACGCTGCTG” had a binding signal with PU.1 (IVT) [1] of 3 z-score. In turn, “GCCTAGCACGAAAGAGGGAAGTGGGCATAGTGCTAGGTCTTGATTCGCTTGACGCTGCTG” had a binding signal in the assay with PU.1 (IVT) [2] of 4.48 z-score. The sequence “GCCTAGCACGCAGGGAGGAAGTGGGGAAGGTGCTAGGTCTTGATTCGCTTGACGCTGCTG” showed a binding signal with PU.1 (IVT) [1] of 3.42 z-score.
